In PubChem BioAssay (NCI):
This is part of a sample that, as a whole, favours compounds with a hit. Of some 79,000 tested, about 15% had one in any assay. Active and inactive are the calls of the source. No stated cut-off is given here; in the data, active means growth inhibition above about 70%; inactive means the rest.

How the values were obtained:
[1] = NCI Yeast Anticancer Drug Screen. Data for the wt1 strain (AID 149);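 further: 0% = growth of vehicle-treated wt1 cultures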; details: S. cerevisiae wt1 strain (SPY 50644) growth inhibition, stronger effect = higher value
Outline: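 wt1 yeast, compound-treated; % growth inhibition vs vehicle control.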

[2] = NCI Yeast Anticancer Drug Screen. Data for the rad50EPP+ strain (AID 151);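 further: 0% = growth of vehicle-treated control cultures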; details: S. cerevisiae rad50 mutant strain, stronger effect = higher value
Outline: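 Genetically defined yeast (rad50EPP+, DNA damage repair alteration) is grown with compound, and inhibition of growth is expressed relative to vehicle-treated controls.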

[3] = NCI Yeast Anticancer Drug Screen. Data for the mgt1 strain (AID 153); details: S. cerevisiae mgt1 mutant growth inhibition, stronger effect = higher value
Outline: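 In the mgt1 strain, test compounds were added and growth inhibition was determined relative to vehicle-treated controls.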

[4] = NCI Yeast Anticancer Drug Screen. Data for the rad50 strain (AID 155);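 further: 0% = growth of vehicle-only cultures of the same strain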; details: S. cerevisiae rad50 strain growth inhibition, stronger effect = higher value
Outline: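 Genetically altered yeast (DNA repair pathway); compound treatment; growth inhibition vs vehicle ctrl.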

[5] = NCI Yeast Anticancer Drug Screen. Data for the mec2-1 strain (AID 157); details: S. cerevisiae mec2-1 strain, stronger effect = higher value
Outline: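 Each compound was tested on mec2-1 yeast, a strain altered in DNA damage repair or cell cycle control. Growth inhibition is reported relative to vehicle.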

[6] = NCI Yeast Anticancer Drug Screen. Data for the rad14 strain (AID 159);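 further: 0% = growth of vehicle-treated control cultures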; details: S. cerevisiae rad14 strain growth inhibition, stronger effect = higher value
Outline: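 Test compounds were applied to a repair-deficient yeast strain. Its growth was then compared with that of cultures given vehicle alone, and inhibition was expressed relative to those controls.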

[7] = NCI Yeast Anticancer Drug Screen. Data for the sgs1 mgt1 strain (AID 161);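 further: 0% = growth of cultures given vehicle only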; details: S. cerevisiae sgs1 mgt1 strain, stronger effect = higher value
Outline: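 Inhibition of yeast growth, normalised to vehicle-treated controls, is reported for a strain bearing genetic alterations in DNA damage repair.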

[8] = NCI Yeast Anticancer Drug Screen. Data for the CLN2oe strain (AID 163);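 further: 0% = growth of vehicle-only control cultures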; details: S. cerevisiae CLN2oe strain, stronger effect = higher value
Outline: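 First, the altered yeast strain was treated with each compound; second, its growth was measured; finally, inhibition was derived by comparison with vehicle controls.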

[9] = NCI Yeast Anticancer Drug Screen. Data for the bub3 strain (AID 167); details: S. cerevisiae bub3 mutant strain, stronger effect = higher value
Outline: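 Yeast carrying a defined mutation is treated with each compound, and growth is compared with that of vehicle-exposed cells to give inhibition.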

[10] = NCI Yeast Anticancer Drug Screen. Data for the wt2 strain (AID 169);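 further: 0% = growth of vehicle-treated yeast cultures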; details: S. cerevisiae wt2 strain growth inhibition, stronger effect = higher value
Outline: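 The panel's yeast strains carry defined changes in DNA repair or cell cycle genes. Each strain is grown with compound, and growth loss is scored relative to vehicle.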

[11] = NCI Yeast Anticancer Drug Screen. Data for the mlh1 strain (AID 171);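 further: 0% = growth of vehicle-treated control cultures of the same strain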; details: S. cerevisiae mlh1 strain growth inhibition, stronger effect = higher value
Outline: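 Inhibition values reflect reduced yeast growth in the presence of compound, referenced to vehicle controls, using a strain chosen for its alteration in DNA repair or cell cycle control.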

[12] = NCI Yeast Anticancer Drug Screen. Data for the sgs1 strain (AID 173);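 further: 0% = growth of vehicle-only control cultures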; details: S. cerevisiae sgs1 mutant, stronger effect = higher value
Outline: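 Vehicle-treated cultures served as reference for growth inhibition of a yeast strain altered in DNA damage repair or cell cycle control after compound exposure.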

[13] = NCI Yeast Anticancer Drug Screen. Data for the mlh1 rad18 strain (AID 175); details: S. cerevisiae mlh1 rad18 strain growth inhibition, stronger effect = higher value
Outline: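 Inhibition values reflect reduced growth of mutant yeast versus vehicle-treated controls following compound exposure; the mutations affect DNA damage repair.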

[14] = NCI Yeast Anticancer Drug Screen. Data for the rad18 strain (AID 177); details: S. cerevisiae rad18 mutant growth inhibition, stronger effect = higher value
Outline: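 Steps: expose repair-mutant yeast to compound; measure growth; express as inhibition relative to vehicle control.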

[15] = at 5.0 µM (retest, dose inferred, filed as 0.5)
[16] = at 50.0 µM (retest, dose inferred, filed as 5.0)

Measured: growth inhibition

c1cc(Nc2ccc3c(c2)OCO3)c2cc(C3CCCCC3)ccc2n1
inactive: [1]; at 1.2 µM 0% | [1]; at 3.7 µM 0% | [1]; at 11.0 µM -4% | [1]; at 33.0 µM -6% | [1]; at 100.0 µM 34% | [2]; at 1.2 µM 1% | [2]; at 3.7 µM -2% | [2]; at 11.0 µM -2% | [2]; at 33.0 µM -3% | [2]; at 100.0 µM 23% | [3]; at 1.2 µM -2% | [3]; at 3.7 µM -4% | [3]; at 11.0 µM -3% | [3]; at 33.0 µM -6% | [4]; at 1.2 µM 19% | [4]; at 3.7 µM -14% | [4]; [15] 4% | [4]; at 11.0 µM 5% | [4]; at 33.0 µM 5% | [4]; [16] 48% | [5]; at 1.2 µM -3% | [5]; at 3.7 µM -2% | [5]; [15] -8% | [5]; at 11.0 µM -4% | [5]; at 33.0 µM -2% | [5]; [16] 23% | [6]; at 1.2 µM 5% | [6]; at 3.7 µM 5% | [6]; at 11.0 µM 7% | [6]; at 33.0 µM 15% | [7]; [15] 0% | [7]; [16] 46% | [8]; at 1.2 µM 1% | [8]; at 3.7 µM 3% | [8]; at 11.0 µM -1% | [8]; at 33.0 µM 4% | [8]; at 100.0 µM 52% | [9]; at 1.2 µM -1% | [9]; at 3.7 µM -3% | [9]; [15] 10% | [9]; at 11.0 µM -2% | [9]; at 33.0 µM 8% | [10]; at 1.2 µM 0% | [10]; at 3.7 µM -1% | [10]; at 11.0 µM -2% | [10]; at 33.0 µM 0% | [11]; at 1.2 µM -1% | [11]; at 3.7 µM -1% | [11]; at 11.0 µM -2% | [11]; at 33.0 µM 2% | [12]; at 1.2 µM -1% | [12]; at 3.7 µM -2% | [12]; at 11.0 µM -7% | [12]; at 33.0 µM 5% | [13]; [15] 7% | [14]; at 1.2 µM -3% | [14]; at 3.7 µM -7% | [14]; at 11.0 µM -14% | [14]; at 33.0 µM -16%
active: [3]; at 100.0 µM 85% | [4]; at 50.0 µM 99.3% | [4]; at 100.0 µM 73% | [5]; at 50.0 µM 99.5% | [5]; at 100.0 µM 72% | [6]; at 100.0 µM 78% | [7]; at 50.0 µM 99.2% | [9]; [16] 98% | [9]; at 50.0 µM 98.6% | [9]; at 100.0 µM 74% | [10]; at 100.0 µM 81% | [11]; at 100.0 µM 82% | [12]; at 100.0 µM 86% | [13]; [16] 73% | [13]; at 50.0 µM 99.5% | [14]; at 100.0 µM 85%
